Consider 15 compounds from PubChem BioAssay.

For part of these data: Measured potencies and affinities stand elsewhere. Calls of active or inactive are those of the source.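 The calls were made as follows, unless noted: active = calcium signal ratio cut to more than 3 SD under the fully stimulated control mean yet still positive, in both repeats and the primary screen; inactive = the rest.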

For assay [1], the system named is TRPC4 beta (transient receptor potential cation channel C4), mouse. Description: activators of mouse TRPC4 channel, confirmation, cell-based, Fluo4 calcium, HEK293 TRPC4beta/mu-opioid, duplicates, 10 µM (AID 2426;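 active = fluorescence ratio normalized to control raised more than 50% in primary screen plus both repeat runs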;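 as to activation: percent rise of integrated ratio over buffer wells lacking compound which define 0%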). The note with it: Fluo4 calcium fluorescence, at 10 µM; stronger effect = higher value.
Assay [2] concerns transient receptor potential cation channel C4 beta (TRPC4), mouse. Description: activators of mouse TRPC4 channel, confirmation, cell-based, second round, Fluo4, HEK293 TRPC4beta/mu-opioid, 1 µM (AID 2461;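 active = primary screen active and over 50% activation in each of two duplicate runs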). The note with it: Fluo4 calcium fluorescence, at 1 µM; stronger effect = higher value.
The subject of assay [3] is TRPC4 (transient receptor potential cation channel C4 beta), mouse. Description: positive allosteric modulators of mouse TRPC4, confirmation, cell-based, second round, Fluo-4, HEK293 TRPC4beta/mu-opioid, 1 µM (AID 2554;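 active = primary screen hit whose fluorescence ratio, in both repeats, exceeds the weak agonist control mean by 3 SD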). The settings on record: DAMGO EC20, Fluo-4 calcium flux, at 1 µM; stronger effect = higher value. For orientation: Calcium flux is commonly read through the fluorescence of an indicator in the cells.

The test system of assay [4] is TRPC4 beta (transient receptor potential cation channel C4), mouse. Kind of assay: positive allosteric modulators of mouse TRPC4, confirmation, cell-based, Fluo-4, HEK293 TRPC4beta/mu-opioid (AID 2555;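 active = primary screen hit whose calcium fluorescence ratio, in both repeats, exceeds the weak agonist control mean by 3 SD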). The note with it: DAMGO EC20, Fluo-4 calcium flux, at 10 µM; stronger effect = higher value.
For assay [5], the target named is Short transient receptor potential channel 4 (Mus musculus) (UniProt Q9QUQ5). Kind of assay: inhibitors of mouse TRPC4 channel, confirmation, cell-based, Fluo4, HEK293 TRPC4beta/mu-opioid (AID 2636;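 active = calcium signal cut by more than 3 SD below the full-agonist control yet still positive, in both repeats and the earlier primary screen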). The settings on record: DAMGO, Fluo4 calcium flux, at 10 µM; stronger effect = higher value.
Sequence of Short transient receptor potential channel 4 (Mus musculus) (Q9QUQ5 whole entry, looked up): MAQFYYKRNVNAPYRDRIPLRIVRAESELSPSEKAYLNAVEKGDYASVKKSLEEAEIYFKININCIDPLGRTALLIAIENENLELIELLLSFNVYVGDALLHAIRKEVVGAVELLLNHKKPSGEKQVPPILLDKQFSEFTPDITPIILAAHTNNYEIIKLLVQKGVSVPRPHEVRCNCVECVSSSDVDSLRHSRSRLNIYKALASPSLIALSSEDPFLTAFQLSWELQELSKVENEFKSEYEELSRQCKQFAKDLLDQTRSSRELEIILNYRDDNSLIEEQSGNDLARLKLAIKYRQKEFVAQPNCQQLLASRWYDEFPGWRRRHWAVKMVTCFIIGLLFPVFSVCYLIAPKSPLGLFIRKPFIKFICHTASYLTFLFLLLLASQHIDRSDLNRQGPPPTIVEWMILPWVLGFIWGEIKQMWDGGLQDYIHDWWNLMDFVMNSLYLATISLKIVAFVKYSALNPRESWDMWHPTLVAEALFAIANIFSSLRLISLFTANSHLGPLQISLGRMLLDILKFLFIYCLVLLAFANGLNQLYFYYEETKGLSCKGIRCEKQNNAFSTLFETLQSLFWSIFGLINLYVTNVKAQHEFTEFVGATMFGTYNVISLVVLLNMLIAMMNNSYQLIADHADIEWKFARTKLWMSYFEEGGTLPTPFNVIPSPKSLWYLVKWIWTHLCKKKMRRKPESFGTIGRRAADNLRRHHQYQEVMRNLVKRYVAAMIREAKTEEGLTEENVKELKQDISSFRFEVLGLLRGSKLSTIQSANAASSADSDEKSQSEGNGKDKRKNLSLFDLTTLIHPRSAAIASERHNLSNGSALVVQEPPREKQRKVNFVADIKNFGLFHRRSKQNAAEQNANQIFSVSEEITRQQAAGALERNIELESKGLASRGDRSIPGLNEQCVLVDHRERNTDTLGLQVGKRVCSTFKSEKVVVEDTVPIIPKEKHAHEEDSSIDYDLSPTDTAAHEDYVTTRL
The target is the same in assay [6]. Kind of assay: inhibitors of mouse TRPC4 channel, confirmation, cell-based, second round, Fluo4, HEK293 TRPC4beta/mu-opioid, 1 µM (AID 2637). The settings on record: Fluo4 calcium flux, DAMGO, at 1 µM; stronger effect = higher value.
Assay [7] has the same target. Description: TRPC4 positive allosteric modulators, dose response, cell-based, HEK293 TRPC4/mu-opioid, Fluo-4 calcium, EC20 DAMGO (AID 434941;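 active = earlier screen potentiator hit that boosts the TRPC4 ion channel at some dose, with a dose response; inactive = no potentiation, no dose response, or not a prior hit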;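 also: calcium entry triggered by an EC20 dose of DAMGO at the co-expressed mu-opioid receptor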).
For assay [8] the target is unchanged. Kind of assay: mouse TRPC4 channel inhibitors, dose response, cell-based, HEK293 TRPC4/mu-opioid, Fluo-4 calcium (AID 434942;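 active = primary screen inhibitor hit that blocks the TRPC4 channel at some tested dose, yielding a dose curve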).
Assay [9] deals with Short transient receptor potential channel 6 (Mus musculus) (UniProt Q61143). Kind of assay: inhibition of mouse TRPC6 channel, confirmation, selectivity assay for TRPC4 inhibitor project, cell-based, HEK293, membrane potential dye, duplicate (AID 434948;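 active = active in primary screen and both duplicates, each dropping signal beyond three positive-control SD with fluorescence still positive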). The settings on record: HEK293 TRPC6, membrane potential dye fluorescence, at 10 µM, stimulated with maximal-effect acetylcholine; stronger effect = higher value.
Sequence of Short transient receptor potential channel 6 (Mus musculus) (Q61143 whole entry, looked up): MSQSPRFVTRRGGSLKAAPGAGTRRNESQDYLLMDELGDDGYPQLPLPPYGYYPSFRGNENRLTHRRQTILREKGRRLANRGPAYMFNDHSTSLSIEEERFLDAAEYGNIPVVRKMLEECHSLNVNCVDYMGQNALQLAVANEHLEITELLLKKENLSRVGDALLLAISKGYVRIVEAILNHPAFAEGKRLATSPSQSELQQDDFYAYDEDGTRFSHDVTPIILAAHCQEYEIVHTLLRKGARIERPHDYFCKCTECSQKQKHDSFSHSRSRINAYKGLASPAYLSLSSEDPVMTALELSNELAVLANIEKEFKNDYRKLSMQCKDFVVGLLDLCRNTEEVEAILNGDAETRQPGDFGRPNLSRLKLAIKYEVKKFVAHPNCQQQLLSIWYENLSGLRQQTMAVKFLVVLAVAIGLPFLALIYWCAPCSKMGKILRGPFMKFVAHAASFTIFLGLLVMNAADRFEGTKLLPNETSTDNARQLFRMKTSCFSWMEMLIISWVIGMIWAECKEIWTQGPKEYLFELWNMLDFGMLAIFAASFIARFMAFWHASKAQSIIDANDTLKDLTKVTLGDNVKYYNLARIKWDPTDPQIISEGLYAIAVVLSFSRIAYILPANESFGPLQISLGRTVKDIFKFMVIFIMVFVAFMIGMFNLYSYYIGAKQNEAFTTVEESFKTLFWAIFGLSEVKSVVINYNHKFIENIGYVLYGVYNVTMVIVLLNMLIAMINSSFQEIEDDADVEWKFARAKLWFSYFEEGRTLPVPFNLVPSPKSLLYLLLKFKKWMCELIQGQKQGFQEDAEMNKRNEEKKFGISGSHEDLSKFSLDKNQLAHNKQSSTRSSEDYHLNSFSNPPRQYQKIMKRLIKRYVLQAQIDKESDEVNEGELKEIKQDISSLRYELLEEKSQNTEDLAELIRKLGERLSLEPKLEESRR

The target is the same in assay [10]. Kind of assay: activation of mouse TRPC6 channel, confirmation, selectivity assay for TRPC4 activator project, cell-based, HEK293, membrane potential dye, duplicate (AID 434950;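 active = membrane potential signal rise above negative control mean plus 3 SD in both duplicates, also active in the earlier TRPC4 screen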;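 as to activation: 0% = buffer only wells and 100% = acetylcholine maximal-effect wells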). The settings on record: HEK293 TRPC6, membrane potential fluorescence, at 10 µM; stronger effect = higher value.
Assay [11] has the same target. Kind of assay: TRPC6 potentiation by TRPC4 potentiator hits, confirmation, selectivity assay for TRPC4 potentiator project, HEK293 cells, membrane potential dye, duplicate (AID 434952;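 active = compound raising the membrane signal above positive-control mean plus 3 SD in both repeats, and a primary screen hit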). The note with it: HEK293 TRPC6, membrane potential dye fluorescence, at 10 µM, maximal acetylcholine added after compound; stronger effect = higher value.
Assay [12] has as its target Short transient receptor potential channel 4 (Mus musculus) (UniProt Q9QUQ5). Description: calcium flux activators in TRPC4/5HT1a cells, counter-screen for TRPC4 activator project, cell-based, second counter screen, HEK293 TRPC4/5HT1a, Fluo-4 (AID 434977;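 active = calcium signal rise above buffer-control mean plus 5 SD in both duplicates, and also a hit in the primary screen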;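 as to activation: plate controls were assay buffer for no effect and maximal serotonin response for full effect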). The settings on record: Fluo-4 calcium flux, at 10 µM; stronger effect = higher value.
The nature of assay [13]: calcium flux inhibitors in TRPC4/5HT1a cells, confirmation, counter-screen for TRPC4 inhibitor project, cell-based, second counter screen, HEK293 TRPC4/5HT1a, Fluo-4 (AID 434978;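 active = primary screen active whose calcium signal fell more than 3 SD beyond the full-serotonin control mean in both duplicate plates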;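 also: serotonin given first at submaximal then at maximal dose after compound preincubation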). The note with it: Fluo-4 calcium flux, at 10 µM, serotonin added to trigger calcium flux; stronger effect = higher value.
In assay [14] the test system is TRPC4 (mouse), co-expressed with 5HT1a in HEK293. Kind of assay: calcium flux potentiators in TRPC4/5HT1a cells, confirmation, counter-screen for TRPC4 potentiator project, cell-based, second counter screen, HEK293 TRPC4/5HT1a, Fluo-4 (AID 434979;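 active = signal rise over 3 SD above mean of control wells given weak agonist, in both repeats and first screen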). The note with it: Fluo-4 calcium flux, at 10 µM, serotonin added at its EC20 dose; stronger effect = higher value.
A short description of assay [15]: calcium flux activation in mu-opioid HEK293 cells, confirmation, counter-screen for TRPC4 activator project, cell-based, HEK293 mu-opioid receptor line (AID 449723;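 active = hit in primary screen, with calcium signal over 5 SD above buffer well mean in both duplicates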;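 also: counter screen cells carry the mu-opioid receptor alone and lack TRPC4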). The note with it: Fluo-4 calcium fluorescence, at 10 µM; stronger effect = higher value.
The nature of assay [16]: calcium flux enhancement in mu-opioid HEK293 cells, confirmation, counter-screen for TRPC4 allosteric potentiator project, cell-based, HEK293 mu-opioid receptor line (AID 449724;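 active = calcium signal rise more than 3 SD above the low-dose agonist control mean, in both duplicate plates and the primary screen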). The note with it: Fluo-4 calcium flux, at 10 µM, compound added before EC20 DAMGO stimulus; stronger effect = higher value.
Assay [17] concerns the target Short transient receptor potential channel 4 (Mus musculus) (UniProt Q9QUQ5). Kind of assay: mouse TRPC4 channel activators, dose response, cell-based, HEK293 TRPC4/mu-opioid, Fluo-4 calcium (AID 434937;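 active = primary screen activator hit with a dose response curve and TRPC4 channel activation at any tested dose; inactive = no activation, no dose response, or not a primary hit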).

For the compound `COc1cc(OC)c(OC)cc1CCC(C)NCCC(c1ccccc1)c1ccccc1` (stereo not given), the activation in assay [1] was 106% (active); in [10], 28% (active); in [12] it was 66.8% (active); in [15], 11.2% (active). The outcome in assay [2], in [3], in assay [4], in assay [5], in [6] and in assay [7] was inactive. The result in assay [8], in [9], in assay [11], in assay [13], in assay [14] and in assay [16] was inactive.
Regarding `CCOc1ccc(-n2c(SCC(=O)O)nc3sc4c(c3c2=O)CCCC4)cc1`, the result in assay [1], in assay [2], in assay [3], in assay [4], in assay [5] and in [6] was inactive. Further, the outcome in [17], in [8], in assay [9], in assay [10], in assay [11] and in assay [12] was inactive. Further, the result in assay [13], in assay [15] and in assay [16] was inactive. Besides, the potentiation in [14] is 16.4% (active).
As for `CCN1CCN(c2c(Cl)cccc2NC(=O)c2ccc([N+](=O)[O-])cc2)CC1`, the results for the activation in [1] and in [12] were 80% (active) and 7.83% (active), respectively. Besides, the result in assay [2], in assay [3], in [4], in assay [5], in [6] and in [7] was inactive. For the same compound, the outcome in assay [8], in [9], in assay [10], in assay [11], in assay [13] and in assay [14] was inactive. Also, the outcome in [15] and in assay [16] was inactive.
`CC(C)(C)[C@H]1C=C(C(=O)NCc2ccccc2)O[C@@H](OCc2ccc(CO)cc2)C1`: the activation in [1] is 68% (active); in [10] it was 24.5% (active). Moreover, the result in [2], in assay [3], in assay [4], in [5], in assay [6] and in assay [7] was inactive. Besides, the result in assay [8], in assay [9], in assay [11], in assay [12], in assay [13] and in [14] was inactive. Besides, the outcome in assay [15] and in assay [16] was inactive.
Regarding `O=C(Nc1cccc(Cl)c1)c1cnn2cccnc12`, the outcome in assay [1], in [2], in assay [5], in [6], in [17] and in assay [8] was inactive. Further, the result in assay [9], in assay [10], in assay [11], in assay [12], in assay [13] and in [15] was inactive. Also, the outcome in assay [16] was inactive. Also, the potentiation in assay [3] is 16% (active); in assay [4], 14% (active); in assay [14] it was 43% (active).
In the case of `COc1ccc(N/C(C)=C2/C(=O)C(=O)N(CCO)C2c2ccc([N+](=O)[O-])cc2)cc1` (stereo not given), the outcome in assay [1], in assay [2], in assay [5], in [6], in assay [17] and in assay [8] was inactive. Moreover, the compound was classed as inactive in assay [9], in assay [10], in [11], in assay [12], in assay [13] and in [15]. Moreover, in assay [16], the outcome was inactive. Moreover, the potentiation in assay [3] was 189% (active); in assay [4], 150% (active); in [14], 129% (active).
On to `Cc1ccc(-c2nnc(N3CCC(C)CC3)c3ccccc23)cc1C`, for which the outcome in assay [1], in assay [2], in [5], in assay [6], in [17] and in assay [8] was inactive. Besides, the result in assay [9], in assay [10], in assay [11], in assay [12], in assay [13] and in assay [15] was inactive. In assay [16], the outcome was inactive. The potentiation is 7% (active) in assay [3], 127% (active) in assay [4] and 60.2% (active) in assay [14].
In the case of `N#CC1=C(N)C(C#N)(C#N)C(c2cccnc2)C2CC(c3ccccc3)CC=C12` (stereo not given), the result in assay [1], in assay [2], in assay [3], in [5], in assay [6] and in assay [17] was inactive. Moreover, the outcome in assay [8], in assay [9], in [10], in assay [11], in [12] and in assay [13] was inactive. Besides, the result in [15] and in [16] was inactive. The potentiation is 77% (active) in [4] and 9.65% (active) in assay [14].
With `O=C(c1cccc([N+](=O)[O-])c1)N1CCCC(C(=O)N2CCCCCC2)C1` (stereo not given), the result in assay [1], in assay [2], in assay [3], in assay [4], in assay [5] and in assay [6] was inactive. Further, the result in assay [17], in assay [8], in assay [9], in [10], in assay [11] and in assay [12] was inactive. In addition, the result in [13], in assay [14], in assay [15] and in [16] was inactive.
Turning to `CC(C)c1c(O)nc(SCCN(C)C)[nH]c1=O`, the result in assay [1], in assay [2], in assay [5], in [6], in assay [17] and in assay [8] was inactive. Also, the compound was classed as inactive in assay [9], in [10], in assay [11], in [12], in [13] and in assay [15]. Further, the result in assay [16] was inactive. The potentiation in [3] is 13% (active); in assay [4] it was 27% (active); in assay [14], 57.7% (active).
As to `CC1Cc2ccccc2N1C(=O)CSc1nc2c(c(=O)n(C)c(=O)n2C)n1Cc1ccc(F)cc1` (stereo not given), the result in [1], in assay [2], in [5], in [6], in assay [17] and in assay [8] was inactive. Moreover, the call in [9], in assay [10], in assay [11], in assay [12], in assay [13] and in [15] was inactive. In assay [16], the outcome was inactive. Further, the potentiation in [3] is 36% (active); in assay [4], 40% (active); in assay [14], 67.1% (active).
As to `Cc1cccc(Cn2c(N3CCN(c4ccccc4)CC3)nc3c2c(=O)n(C)c(=O)n3C)c1`, the result in assay [1], in assay [2], in assay [3], in assay [5], in assay [6] and in [17] was inactive. The outcome in assay [8], in assay [9], in [10], in [11], in assay [12] and in [13] was inactive. For the same compound, the result in assay [15] and in assay [16] was inactive. In addition, the values for the potentiation in assay [4] and in [14] were 71% (active) and 59.2% (active), respectively.
Turning to `Cc1cc(OCC(=O)N(C(C)C)C(C)C)cc(C)c1Br`, the outcome in assay [1], in assay [2], in [3], in assay [5], in assay [6] and in [17] was inactive. Besides, the outcome in assay [8], in assay [9], in assay [10], in assay [11], in assay [12] and in assay [13] was inactive. Further, the outcome in assay [15] and in [16] was inactive. In addition, the values for the potentiation in assay [4] and in assay [14] were 22% (active) and 31.9% (active), respectively.
For the compound `Cc1cc2oc(C(=O)N(Cc3ccccc3)C3CCS(=O)(=O)C3)cc(=O)c2cc1Cl` (stereo not given), the result in [1], in assay [2], in [3], in [5], in [6] and in assay [17] was inactive. The outcome in assay [8], in assay [9], in assay [10], in assay [11], in [12] and in [13] was inactive. For the same compound, the result in [15] and in [16] was inactive. The potentiation in assay [4] is 47% (active); in assay [14], 68.1% (active).
As for `CN(C)CCNc1ccc(Cl)cc1[N+](=O)[O-]`, the outcome in assay [1], in [2], in assay [3], in [4], in assay [5] and in [6] was inactive. Moreover, the result in assay [17], in assay [8], in assay [9], in assay [10], in [11] and in [12] was inactive. Also, the result in [13], in [15] and in [16] was inactive. For the same compound, the potentiation in [14] is 8.91% (active).
